High-throughput results as filed in PubChem BioAssay.
Hits are enriched below; roughly 3.1% of the tested compounds scored in any of these assays.
mIDH1 inhibitor = qHTS for Inhibitors of mutant isocitrate dehydrogenase 1 (IDH1): qHTS. AID 602179, 2012. Isocitrate dehydrogenase [NADP] cytoplasmic (Homo sapiens), O75874. 390,000 compounds, 0.093% hits. IDH1-R132H enzyme, NADPH consumption, diaphorase/resazurin fluorescence. Potency, µM (doses to about 76.6 µM), for inactives: top-dose activity change, negative = inhibition, hits mostly inhibitors; further: on the % scale 0 is the no-effect control and ±100 the full control effect; nearly all actives have a fitted effect of over 65% in size
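IDH1-R132H (0.5 ug/mL dispensed) in pH 7.5 Tris buffer was preincubated 30 min with compound, then given a substrate mix of 0.016 mM NADPH and 2 mM alpha-KG for 80 min at room temperature; remaining NADPH was read by diaphorase/resazurin fluorescence.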
Nrf2 block = Nrf2 qHTS screen for inhibitors | A549 ARE-Fluc reporter, luciferase luminescence, 18-24 h | Potency, µM (titrated, usually from 46 µM), for the others: top-dose activity change, negative = inhibition, most hits filed as inhibitors | 360,000 compounds, 2.1% hits | AID 504444, 2011; further: on the % scale 0 is the no-effect control and ±100 the full control effect; nearly all actives have a fitted effect of over 60% in size
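In this cell-based qHTS, ARE-driven firefly luciferase in A549 cells reports Nrf2 activity; the luminescent signal after BugLite lysis is the measured value, with a prior CellTiter-Fluor read for cell health.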
Mito fusion yeast = qHTS Assay for Small Molecule Inhibitors of Mitochondrial Division or Activators of Mitochondrial Fusion; S. cerevisiae fusion-defective mutant growth rescue, CellTiterGlo 48 h; Potency, µM (doses to about 46.1 µM), for inactives: at the highest dose growth rescue (activation), actives largely listed as activators; 320,000 compounds, 0.23% hits; further: % of control where 0% means no effect; nearly all actives have a fitted effect of over 45% in size
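Temperature-sensitive fusion-defective S. cerevisiae (e.g. fzo1-1, mgm1-5) were grown with compound in YPEG medium (3% ethanol, 3% glycerol) for 48 hours at 37C. Growth rescue was measured as viability by CellTiterGlo luminescence after 10 minutes at ambient.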
A549 tox = Nrf2 qHTS screen for inhibitors: counterscreen for cytotoxicity | A549 ARE-Fluc cells, CellTiter-Fluor viability, 18-24 h | AID 504648, 2011 | Potency, µM (top dose mostly 46 µM), inactives show at the top dose activity change, negative = cytotoxicity, hits mostly inhibitors | 390,000 compounds, 0.16% hits; further: on the % scale 0 is the no-effect control and ±100 the full control effect
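Cytotoxicity counterscreen: CellTiter-Fluor fluorescence was measured in A549 ARE_Fluc cells after 18-24 h of compound exposure in a concentration series. The subsequent BugLite luminescent read reports ARE-luciferase activity.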
TrxR1 substrate = qHTS Assay for Substrates of Mammalian Selenoprotein Thioredoxin Reductase 1 (TrxR1): qHTS; purified TrxR1 substrate turnover, NADPH consumption readout; Potency, µM (doses to about 114 µM), for inactives: at the top dose activity change, negative = substrate turnover; 390,000 compounds, 0.01% hits; AID 588456, 2011; further: on the % scale 0 is the no-effect control and ±100 the full control effect; nearly all actives have a fitted effect of over 50% in size
Target sequence (O89049 whole entry, looked up): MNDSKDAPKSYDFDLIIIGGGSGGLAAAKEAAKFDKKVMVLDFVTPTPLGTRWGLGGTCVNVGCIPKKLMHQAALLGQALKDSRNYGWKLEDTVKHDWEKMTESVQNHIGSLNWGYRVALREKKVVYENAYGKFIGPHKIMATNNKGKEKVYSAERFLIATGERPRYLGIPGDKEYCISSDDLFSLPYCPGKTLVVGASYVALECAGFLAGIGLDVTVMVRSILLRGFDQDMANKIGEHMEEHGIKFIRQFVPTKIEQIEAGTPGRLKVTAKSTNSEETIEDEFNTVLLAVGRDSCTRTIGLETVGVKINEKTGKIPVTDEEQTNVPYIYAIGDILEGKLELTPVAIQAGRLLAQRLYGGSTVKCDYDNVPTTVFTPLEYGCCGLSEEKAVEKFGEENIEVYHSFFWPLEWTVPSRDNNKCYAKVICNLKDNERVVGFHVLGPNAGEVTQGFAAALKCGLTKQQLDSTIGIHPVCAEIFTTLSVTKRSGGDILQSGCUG
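Rat TrxR1, dispensed at 90 nM, was prereduced with 400 uM NADPH (final) for 5 min at ~22 deg C, then incubated with compound 15 min before 400 uM selenite. A first-read NADPH fluorescence drop versus no-compound background flagged substrates.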
TrxR1 inh = qHTS Assay for Inhibitors of Mammalian Selenoprotein Thioredoxin Reductase 1 (TrxR1): qHTS. Thioredoxin reductase 1, cytoplasmic (Rattus norvegicus), O89049. recombinant rTrxR1, NADPH fluorescence consumption, selenite substrate. Potency, µM (highest dose often 114 µM), for inactives: top-dose activity change, negative = inhibition, most hits filed as inhibitors. 390,000 compounds, 1% hits. AID 588453, 2011; further: on the % scale 0 is the no-effect control and ±100 the full control effect; nearly all actives have a fitted effect of over 65% in size
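Rat TrxR1 (90 nM in the dispensed reagent) was pre-reduced with 400 uM NADPH for 5 min at room temperature, then incubated with compound for 15 min. After 400 uM selenite was added, NADPH fluorescence (Ex 340/Em 450 nm) was followed for 8 min.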
* marks the source's active call; other numbers are inactive results; u = inconclusive; x = no result shown; [ ] = dose if it differs, or a comment. The call rests on the fitted dose curve; in most records, active means well fitted curve in the direction sought with a large enough effect; inconclusive means small, poorly fitted or top-dose-only effect, or another doubt; inactive means no such curve, though single readings can be large; an effect the other way counts as inactive or inconclusive. Potency means the concentration at half of the fitted maximal effect.

SMILES | mIDH1 inhibitor | Nrf2 block | Mito fusion yeast | A549 tox | TrxR1 substrate | TrxR1 inh
COc1cc(NC(=O)CSc2cc(=O)n(C)c3ccccc23)cc(OC)c1OC | -7% | 21µM* | x | -11% | -2% | 6%
Cc1sc(NC(=O)Cn2[nH]c(=O)c3ccccc3c2=O)nc1-c1ccccc1 | 13% | 16µM* | 6% | -16% | -5% | -11%
Cc1ccc(OCC(=O)NNc2c3ccccc3nc3ccccc23)cc1 | 4% | 18µM* | 16% | u | -4% | 2%
Cc1ccc(NS(=O)(=O)c2cc3c(cc2N2CCC2)NC(=O)CC3)cc1C | x | u | x | 10% | x | x
COc1ccc(C(=O)/C(C#N)=N/Nc2ccc([N+](=O)[O-])cc2)cc1 | -17% | 2.6µM* | u | u | -13% | -8%
Cc1ccc2cc(CN(Cc3ccco3)S(=O)(=O)c3c(C)ccc4nsnc34)c(=O)[nH]c2c1 | 0% | u | 4% | 1% | -4% | 13µM*
CCN(C(=O)COC(=O)/C=C/c1cccc(Cl)c1)c1c(N)n(Cc2ccccc2)c(=O)[nH]c1=O | 12% | 5% | 2% | -1% | -1% | 11%
O=[N+]([O-])c1ccccc1/C=N/N1CCN(c2ccncc2S(=O)(=O)N2CCCCC2)CC1 | 3% | u | 11µM* | u | -9% | -8%
C=CC[C@@H](CC(=O)N(CCO)Cc1ccccc1)C(=O)N[C@@H](COC(=O)[C@@H](CC=C)Cc1ccc(F)cc1)Cc1c[nH]c2ccccc12 | 10% | u | x | u | -4%[57.1 µM] | 19%[57.1 µM]
C=C1NN(CC#N)C(=O)N1c1ccc(OCc2ccccc2)cc1 | x | x | x | x | -1% | 9%
CCC(C(=O)Nc1ccccc1F)n1nc(C)c2c(C)n(-c3ccccc3)nc2c1=O (stereo not drawn) | 0% | -12% | u | 0% | 2% | 10%
O=C(NCCOc1ccccc1)[C@@H]1CCCN1C(=O)c1cccs1 | -3% | 7% | x | 0% | -1% | 12%
COC(=O)c1cn(NC(=O)c2cc([N+](=O)[O-])ccc2F)c(=O)c2ccccc12 | 2% | 5.2µM* | -9% | -16% | 6%[57.1 µM] | 31%[57.1 µM]
COc1cccc(NS(=O)(=O)c2ccc3c(c2)NC(=O)C(C)S3)c1 (stereo not drawn) | -17% | 21µM* | 8% | -13% | -2% | 14%
Cc1cc(C)c(OCC(=O)OCCNC(=O)c2cccnc2)c(C)c1 | 0% | -5% | -2% | 0% | -3% | 50µM*
Cc1ccc(CN2[C@H](C)[C@H](c3ccccc3)OCCS2(=O)=O)cc1 | x | x | x | x | -7% | 1%
CC(=O)NC(=S)Nc1ccc(NC(=S)NC(=O)c2cccs2)cc1 | 3% | 5% | -3% | -1% | 4% | 38%
COC(=O)c1cc2sc(C)cc2n1CC(=O)Nc1ccc(C)cc1Cl | -14% | -26% | x | -12% | -1% | 10%
CCCN1C(=O)S/C(=C\c2ccc(N3CCOCC3)o2)C1=O | 11% | 7% | -2% | u | -6%[57.1 µM] | 7.9µM*
COc1ccc(N2CCN(C(c3ccc(C)cc3)c3nnnn3C(C)(C)C)CC2)cc1 (stereo not drawn) | x | 0% | x | 9% | 3% | 14%
N#Cc1nc(COc2ccccc2Cl)oc1NCc1cccnc1 | 7% | 6% | 13% | 1% | 2% | 35µM*
O=C(c1ccc2n[nH]nc2c1)N1CCN(c2ccc(C(F)(F)F)cn2)CC1 | 2% | 15µM* | -5% | -12% | 8% | 23%
